# Screening data as filed in PubChem BioAssay.
# Most compounds without a hit are left out; they make up all but 2.1% or so of the library.
# Abeta rescue = qHTS for compounds that reverse cellular toxicity of Amyloid beta (A-beta) peptide in yeast: Primary Screen | Potency, µM (highest dose often 46.1 µM), most hits filed as activators | 0.063% of 410,000 active | yeast expressing A-beta42, growth rescue, OD600, 48 h; response scale: 0% DMSO, 100% iron-clioquinol control; further: nearly all actives have a fitted effect of over 55% in size
#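 Growth rescue measured by 600 nm absorbance after 48 h yeast culture at 30 C with compound. Values normalized between DMSO and an equimolar ferric chloride plus clioquinol control.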
# FUS suppressor = qHTS for Suppressors of FUS Proteinopathy: Primary screen using FUS-linked yeast assay. S. cerevisiae FUS-expressing, growth rescue, OD600, 24 h. Potency, µM (titrated, usually from 76.6 µM), hits mostly activators. 0.24% of 390,000 active;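 further: plate controls were DMSO vehicle for no effect and reference control for full effect; nearly all actives have a fitted effect of over 55% in size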
#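 Toxicity suppression screen in FUS-yeast. Cells induced with 2% galactose, starting OD 0.005, treated 24hr at 30C with compounds at multiple final concentrations; growth by OD600.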
# aSyn yeast inh = qHTS of alpha-syn Inhibitors | Yeast expressing alpha-synuclein, growth rescue, BacTiter-Glo, 24 h | Potency, µM (titrated, usually from 46.1 µM), without a hit: at the highest dose growth rescue (activation), hits mostly activators | 0.14% of 370,000 active; further: % of control where 0% means no effect; nearly all actives have a fitted effect of over 65% in size
#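 Readout is rescue of growth in alpha-synuclein-expressing yeast, so inhibitors of toxicity appear as activators. Growth after 24 hr at 30 deg C in galactose medium is quantified by luminescence.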
# TDP43 rescue = qHTS of TDP-43 Inhibitors; TDP-43 expressing yeast growth rescue, BacTiter-Glo, 24 h; Potency, µM (series often up to 46.1 µM), without a hit: at the highest dose growth rescue (activation), most hits filed as activators; 1.8% of 410,000 active; AID 652104, 2013; further: % of control where 0% means no effect; nearly all actives have a fitted effect of over 50% in size
#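 Galactose-induced TDP-43 yeast, OD600=0.02, compound pinned; 24 hr, 30 deg C; BacTiter-Glo luminescence for growth. Inhibitors of TDP-43 toxicity read as activators.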
# An asterisk follows results filed as active; i = inactive; ? = inconclusive; · = not tested or not shown; [ ] = dose if it differs, or a comment. The call rests on the fitted dose curve; in most records, active means well fitted curve in the direction sought with a large enough effect; inconclusive means small, poorly fitted or top-dose-only effect, or another doubt; inactive means no such curve, though single readings can be large; an effect the other way counts as inactive or inconclusive. Potency means the concentration at half of the fitted maximal effect.
SMILES,Abeta rescue,FUS suppressor,aSyn yeast inh,TDP43 rescue
COC(=O)c1ccc(-n2c(C)cc(C(=O)CSc3ccc(NC(C)=O)cc3)c2C)cc1,i,·,-1%,0%
Cc1nc2ccc(NC(=O)Cc3ccc(Br)cc3)cc2s1,i,i,-16%,-17%
Cc1cc(/C=C2\C=Cc3ccccc32)cc(C)c1N,·,·,-22%,·
O=C(NCc1ccco1)c1cc([N+](=O)[O-])ccc1N1CCCCC1,i,i,0%,14µM*
CC(C)CN1C(=O)[C@@]2(CC(=O)N(C)C2c2ccccc2)c2cc(-n3cc(CCCC#N)nn3)ccc21 (stereo not given in full),·,i,·,·
CCN(C(=O)COC(=O)c1c(C)nn(-c2ccccc2)c1C)C1CCS(=O)(=O)C1 (stereo not given),i,i,-1%,-9%[9.22 µM]
C#CCNC(=O)C[C@@H]1C(=O)N(CC=C)/C2=C/CCCCC[C@]21C(=O)OCC,·,i,·,·
CCc1sc(C(=O)NCc2ccco2)cc1C,i,i,5%,24%
CC(Sc1nnnn1-c1ccccc1)C(=O)Nc1ccc(N2CCN(C)CC2)cc1 (stereo not given),i,i,0%,7%
O=C(CC1N=C2c3ccccc3N=C(SCC(=O)Nc3ccc(F)cc3)N2C1=O)NCc1cccs1 (stereo not given),i,i,·,13%
O=C(CSc1nccn1-c1cccc(Cl)c1)Nc1cccc2ccccc12,i,i,·,16µM*
C/C(=N\NC(=S)NCc1ccccc1)c1ccc(C(C)(C)C)cc1,?,·,9%,25%
Cc1cc(C(=O)N2CCN(c3cccc(Cl)c3)CC2)c2c(C)nn(-c3ccccc3Cl)c2n1,i,?,·,20µM*
COCCCN=C(c1ccco1)n1c(=S)nc(-c2ccco2)n(CCCOC)c1=S,i,28µM*,-27%,-16%
CN(C)c1ccc(N=Cc2cccc3ccccc23)cc1,·,·,-7%,·
COc1ccc(OCCCC(=O)ON=C(N)c2ccccc2Cl)cc1,i,i,4%[1.84 µM],10µM*
O=S(=O)(NCCc1ccccc1)c1ccc(Br)s1,i,i,5%,?
COc1ccccc1CNC(=O)NCCCN1CCN(c2ccc(F)cc2)CC1,·,i,·,·
O=C(Nc1ccc(Cl)c(Cl)c1)C1CCCN(c2nnc(-n3cccc3)s2)C1 (stereo not given),·,i,·,·
O=C(CCCl)NC1CCCCN(Cc2ccc(OC(F)(F)F)cc2)C1=O (stereo not given),·,i,·,·
O=C(OC1CCOC1=O)c1cc(-c2ccc(Br)cc2)nc2ccccc12 (stereo not given),i,i,-2%,21%
COc1ccc([C@@H]2[C@@H]3C(=O)N(C(C)(C)C)C(=O)[C@@H]3[C@]3(Cc4ccccc4)C(=O)N(c4cccc(Cl)c4)C(=O)N23)cc1,i,28µM*,3%,24%
COc1cc(C)ccc1S(=O)(=O)NC(=O)C1(C)CCN1C(=O)C1(c2ccc(Cl)cc2)CCC1 (stereo not given),i,i,-1%,28µM*
C[N+](C)(C)c1ccc(/C=C/c2ccnc3ccccc23)cc1,·,·,-38%,·
CCOc1ccccc1N1CCN(C(=O)c2cc3ccccc3cc2OC)CC1,i,i,7%,14µM*
SMILES,Abeta rescue,FUS suppressor,aSyn yeast inh,TDP43 rescue
O=C(c1ccc(F)cc1)N1c2ncnn2C2(CCCCC2)[C@@H]2CCCC[C@@H]21,i,i,·,?
CCOC(=O)c1c(C=O)c(C)n(Cc2ccc(Cl)cc2)c1C,i,i,9%,35µM*
Cc1ccc(C(c2sc3nc(-c4ccco4)nn3c2O)N2CCC3(CC2)OCCO3)cc1 (stereo not given),i,i,·,21%
COc1ccc(OC)c(S(=O)(=O)N2CCCC(C(=O)Nc3c(C)n(C)n(-c4ccccc4)c3=O)C2)c1 (stereo not given),·,i,·,·
Clc1ccc(-c2nc3ccc(Br)cn3c2Cc2ccsc2)cc1,i,i,-17%,35µM*
Cn1cc(C(=O)c2cccc(Cl)c2Cl)cc1C(=O)O,i,i,-2%,0%
CN(CCc1ccccc1)C(c1ccnc2ccccc12)c1nnnn1-c1ccc2c(c1)OCCO2 (stereo not given),i,?,1%,35µM*
O=C1N=C(N2CCCCC2)S/C1=C\c1ccc(Cl)cc1,i,i,3%,27%
CC1CCc2c(C(=O)NCCN3CCOCC3)csc2C1 (stereo not given),i,i,-6%,-20%
COc1cccc(S(=O)(=O)Nc2noc3ccccc23)c1,i,i,0%,?
Cc1cccc(-c2nnc(-c3ccc(N)cc3)o2)c1,i,i,8%,8.9µM*
Cc1ccc(C(=O)Nn2c(C)nc3ccccc3c2=O)cc1C,i,i,-1%,11µM*
Cc1ccc(S(=O)(=O)Nc2c(C)cc([N+](=O)[O-])cc2C)cc1,i,·,18%,14µM*
Cc1cccc(CSCc2ccc(C(=O)NCCc3ccccc3)o2)c1,i,i,21%,35µM*
O=C(Nc1ccccc1Cc1ccccc1)c1ccccc1F,2.5µM*,i,-4%,?
Cc1ccc(S(=O)(=O)c2nnn3c2nc(N2CCCC(C)C2)c2cc(Cl)ccc23)cc1C (stereo not given),i,i,·,0%
Cc1cccc(OCCSc2nnc(-c3ccoc3C)n2C)c1,i,i,4%,18µM*
N#Cc1ccc(-c2c(-c3ccccc3)ncc3cc(F)ccc23)cc1,i,i,-35%,16µM*
Cc1ccc(S(=O)(=O)c2c(N)n(/N=C/c3ccco3)c3nc4ccccc4nc23)cc1,i,i,1%,14µM*
COc1ccccc1N1CCN(C(=O)C2CC2)CC1,i,i,-1%,4%
Cc1ccc(C)c2sc(N3CCN(C(=O)c4ccco4)CC3)nc12,i,i,·,11µM*
O=C(CN1CCCc2ccccc21)NCCc1ccc(Cl)cc1,i,i,5%,14µM*
Cc1ccc(N2CCN(C(=O)c3cccc([N+](=O)[O-])c3)CC2)cc1Cl,?,i,7%,13µM*
O=C1C=C(c2cccc(Cl)c2O)C[C@@H](c2ccc3c(c2)OCO3)C1,i,i,?,3.5µM*
COCc1cn(-c2ccc3c(c2)[C@]2(CC(=O)N(C)C2c2ccccc2)C(=O)N3CC(C)C)nn1 (stereo not given in full),·,i,·,·
O=C(CCc1ccccc1)NNC(=O)c1cc(Cl)ccc1O,i,i,4%,-11%[1.82 µM]
